Laboratory results from the supplement of paper PMC8728848.
Only a selection was taken, and the strongest signals are over-represented in it overall.

How the values were obtained:
Test in all cases: glycan array binding signal (z-score within array); higher = stronger binding
Details in all cases: glycan notation: IUPAC condensed, linker removed
[1] = target: Fuc(a1-2)Gal
In short: (§1)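 From the Consortium for Functional Glycomics database, 3228 arrays were curated, keeping only those whose protein sequence was available. Binding is given as a within-array Z-score averaged across arrays sharing a protein sequence and across linkers. Negative Z-scores can be read as non-binding.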

[2] = target: Fuc(a1-2)Gal(b1-3)GlcNAc(b1-2)Man(a1-3)[Fuc(a1-2)Gal(b1-3)GlcNAc(b1-2)Man(a1-6)]Man(b1-4)GlcNAc(b1-4)GlcNAc
In short: as §1

[3] = target: Fuc(a1-2)Gal(b1-3)[Fuc(a1-4)]GlcNAc(b1-3)[Gal(b1-4)GlcNAc(b1-6)]Gal(b1-4)Glc
In short: as §1

[4] = target: Fuc(a1-2)Gal(b1-4)GlcNAc(b1-3)Gal(b1-4)GlcNAc(b1-2)Man(a1-3)[Fuc(a1-2)Gal(b1-4)GlcNAc(b1-3)Gal(b1-4)GlcNAc(b1-2)Man(a1-6)]Man(b1-4)GlcNAc(b1-4)GlcNAc
In short: as §1

[5] = target: Fuc(a1-2)Gal6S(b1-4)Glc
In short: as §1

[6] = target: Fuc(a1-2)[GalNAc(a1-3)]Gal(b1-4)GlcNAc(b1-3)Gal(b1-4)GlcNAc(b1-3)Gal(b1-4)GlcNAc
In short: as §1

[7] = target: Fuc(a1-3)[Gal(b1-4)]GlcNAc
In short: as §1

[8] = target: Fuc(a1-3)[Gal(b1-4)]GlcNAc(b1-2)Man(a1-3)[Fuc(a1-3)[Gal(b1-4)]GlcNAc(b1-2)Man(a1-6)]Man(b1-4)GlcNAc(b1-4)[Fuc(a1-6)]GlcNAc
In short: as §1

[9] = target: Fuc(a1-4)GlcNAc
In short: as §1

[10] = target: Gal(a1-3)Gal(b1-4)GlcNAc(b1-2)Man
In short: as §1

[11] = target: Gal(a1-3)Gal(b1-4)[Fuc(a1-3)]GlcNAc(b1-2)Man(a1-3)[Gal(a1-3)Gal(b1-4)[Fuc(a1-3)]GlcNAc(b1-2)Man(a1-6)]Man(b1-4)GlcNAc(b1-4)GlcNAc
In short: as §1

[12] = target: Gal(b1-3)GlcNAc(b1-3)Gal(b1-4)GlcNAc(b1-3)Gal(b1-4)GlcNAc(b1-2)[Gal(b1-3)GlcNAc(b1-3)Gal(b1-4)GlcNAc(b1-3)Gal(b1-4)GlcNAc(b1-6)]Man(a1-6)[Gal(b1-3)GlcNAc(b1-3)Gal(b1-4)GlcNAc(b1-3)Gal(b1-4)GlcNAc(b1-2)Man(a1-3)]Man(b1-4)GlcNAc(b1-4)[Fuc(a1-6)]GlcNAc
In short: as §1

[13] = target: Gal(b1-4)GlcNAc(b1-3)Gal(b1-4)GlcNAc(b1-2)Man(a1-3)[Gal(b1-4)GlcNAc(b1-3)Gal(b1-4)GlcNAc(b1-2)Man(a1-6)]Man(b1-4)GlcNAc(b1-4)GlcNAc
In short: as §1

[14] = target: Gal(b1-4)GlcNAc(b1-3)Gal(b1-4)GlcNAc(b1-3)Gal(b1-4)GlcNAc(b1-2)Man(a1-3)[Gal(b1-4)GlcNAc(b1-3)Gal(b1-4)GlcNAc(b1-3)Gal(b1-4)GlcNAc(b1-2)Man(a1-6)]Man(b1-4)GlcNAc(b1-4)GlcNAc
In short: as §1

[15] = target: Gal(b1-4)GlcNAc(b1-3)Gal(b1-4)GlcNAc(b1-3)Gal(b1-4)GlcNAc(b1-3)Gal(b1-4)GlcNAc(b1-3)Gal(b1-4)GlcNAc(b1-2)Man(a1-3)[Gal(b1-4)GlcNAc(b1-3)Gal(b1-4)GlcNAc(b1-3)Gal(b1-4)GlcNAc(b1-3)Gal(b1-4)GlcNAc(b1-3)Gal(b1-4)GlcNAc(b1-2)Man(a1-6)]Man(b1-4)GlcNAc(b1-4)GlcNAc
In short: as §1

[16] = target: Gal(b1-4)GlcNAc(b1-3)Gal(b1-4)GlcNAc(b1-3)Gal(b1-4)GlcNAc(b1-3)Gal(b1-4)GlcNAc(b1-3)Gal(b1-4)GlcNAc(b1-2)Man(a1-3)[Gal(b1-4)GlcNAc(b1-3)Gal(b1-4)GlcNAc(b1-3)Gal(b1-4)GlcNAc(b1-3)Gal(b1-4)GlcNAc(b1-3)Gal(b1-4)GlcNAc(b1-2)Man(a1-6)]Man(b1-4)GlcNAc(b1-4)[Fuc(a1-6)]GlcNAc
In short: as §1

[17] = target: Gal(b1-4)GlcNAc(b1-3)Gal(b1-4)GlcNAc(b1-3)Gal(b1-4)GlcNAc(b1-3)Gal(b1-4)GlcNAc(b1-3)Gal(b1-4)GlcNAc(b1-2)[Gal(b1-4)GlcNAc(b1-3)Gal(b1-4)GlcNAc(b1-3)Gal(b1-4)GlcNAc(b1-3)Gal(b1-4)GlcNAc(b1-3)Gal(b1-4)GlcNAc(b1-6)]Man(a1-6)[Gal(b1-4)GlcNAc(b1-3)Gal(b1-4)GlcNAc(b1-3)Gal(b1-4)GlcNAc(b1-3)Gal(b1-4)GlcNAc(b1-3)Gal(b1-4)GlcNAc(b1-2)Man(a1-3)]Man(b1-4)GlcNAc(b1-4)[Fuc(a1-6)]GlcNAc
In short: as §1

[18] = target: Gal(b1-4)GlcNAc(b1-3)Gal(b1-4)GlcNAc(b1-3)Gal(b1-4)GlcNAc(b1-3)Gal(b1-4)GlcNAc(b1-3)Gal(b1-4)GlcNAc(b1-3)Gal(b1-4)GlcNAc(b1-2)Man(a1-3)[Gal(b1-4)GlcNAc(b1-3)Gal(b1-4)GlcNAc(b1-3)Gal(b1-4)GlcNAc(b1-3)Gal(b1-4)GlcNAc(b1-3)Gal(b1-4)GlcNAc(b1-3)Gal(b1-4)GlcNAc(b1-2)Man(a1-6)]Man(b1-4)GlcNAc(b1-4)GlcNAc
In short: as §1

[19] = target: Gal(b1-4)GlcNAc(b1-6)GalNAc
In short: as §1

[20] = target: Gal3S(b1-4)Glc
In short: as §1

[21] = target: Gal3S(b1-4)Glc6S
In short: as §1

[22] = target: Gal3S(b1-4)[Fuc(a1-3)]Glc6S
In short: as §1

[23] = target: Gal6S(b1-4)GlcNAc6S
In short: as §1

[24] = target: GalNAc3S(b1-4)[Fuc(a1-3)]GlcNAc
In short: as §1

[25] = target: GlcNAc(a1-4)Gal(b1-3)GlcNAc
In short: as §1

B1: SP15308C-bot-338-23-338 (Bacteroides ovatus) (protein)
chain: DEWTDEQFKQLISFKTQPGGWGVTDVHVRYANSAKYTYNLPVLVSGSTDNTDDRLVSFSLRDDTLDILNFEKFGNRPELYFRELPQKYYSFPKELTIPAGQSHALLPIEFSLDGLDDSQKWALPLKVCEDANGTYAVNPRKYYRTAVLRPILFNEFSGRFSGSSLLGTMAGESDIKFSSTEIKLNVVTDSIVFFYAGQRTEDYEDRINYKVFLQFTGDKVDSKKDLYKMKIWAENEKLKFNSYSTPTYKVSSEMDATKTYLKHTYIVISDIDFDFVDYTSVPNYEIEYNMKGGLSVSRDLDTRKPDEDQGSDSKWW
For B1, the “glycan array binding signal (z-score)” value [1] was -0.164, the “glycan array binding signal (z-score)” value [2] was 2.27 and the “glycan array binding signal (z-score)” value [3] was -0.476. The “glycan array binding signal (z-score)” value [4] was 0.228, the “glycan array binding signal (z-score)” value [5] was 0.374 and the “glycan array binding signal (z-score)” value [6] was -0.548. For the same binder, the “glycan array binding signal (z-score)” value [7] was -0.26, the “glycan array binding signal (z-score)” value [8] was 2.11 and the “glycan array binding signal (z-score)” value [9] was 2.58. For the same binder, the “glycan array binding signal (z-score)” value [10] was -0.133, the “glycan array binding signal (z-score)” value [11] was 1.61 and the “glycan array binding signal (z-score)” value [12] was 3.59. The “glycan array binding signal (z-score)” value [13] was 1.12, the “glycan array binding signal (z-score)” value [14] was 4.37 and the “glycan array binding signal (z-score)” value [15] was 2.06. For the same binder, the “glycan array binding signal (z-score)” value [16] was 2.46, the “glycan array binding signal (z-score)” value [17] was 6.22 and the “glycan array binding signal (z-score)” value [18] was 0.957. For the same binder, the “glycan array binding signal (z-score)” value [19] was -0.147, the “glycan array binding signal (z-score)” value [20] was -0.591 and the “glycan array binding signal (z-score)” value [21] was -0.188. For the same binder, the “glycan array binding signal (z-score)” value [22] was 0.68, the “glycan array binding signal (z-score)” value [23] was -0.622 and the “glycan array binding signal (z-score)” value [24] was -0.053. For the same binder, the “glycan array binding signal (z-score)” value [25] was 0.674.
